# Measurements as given in PubChem BioAssay (NCI).
# Compounds without any hit were thinned out: in the full panel of roughly 83,000, 20% have a hit.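 Cell lines were cultured in 96-well plates, exposed to a single compound concentration, and assessed for percent growth 48 hours later.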 Unmarked numbers belong to inactive results. Active and inactive are the calls of the source. How the source made its calls: active means growth percent below 10; inactive means the rest.
# Experiments:
# Assay in all cases: NCI-60 one-dose screen, 48 h (100 = growth as untreated, 0 = no growth, -100 = all killed)
# Conditions in all cases: 10 µM unless noted
# SK-MEL-2 melanoma = test system: SK-MEL-2 melanoma
# EKVX NSCLC = test system: EKVX NSCLC
# SN12C renal = test system: SN12C renal
# UO-31 renal = test system: UO-31 renal
# TK-10 renal = test system: TK-10 renal
# ACHN renal = test system: ACHN renal
# CAKI-1 renal = test system: CAKI-1 renal
# A498 renal = test system: A498 renal
# CCRF-CEM leukemia = test system: CCRF-CEM leukemia
# MOLT-4 leukemia = test system: MOLT-4 leukemia
SMILES,growth (SK-MEL-2 melanoma),growth (EKVX NSCLC),growth (SN12C renal),growth (UO-31 renal),growth (TK-10 renal),growth (ACHN renal),growth (CAKI-1 renal),growth (A498 renal),growth (CCRF-CEM leukemia),growth (MOLT-4 leukemia)
C=C(C)[C@@H]1CC[C@]2(C(=O)N3CCCNCC3)CC[C@]3(C)[C@H](CC[C@@H]4[C@@]5(C)CCC(=O)C(C)(C)[C@@H]5CC[C@]43C)[C@@H]12,118%,98.3%,84%,85.5%,127%,105%,67.8%,89.5%,84.2%,63.3%
CCCCC(=O)OC1CCCCC1C (stereo unspecified),111%,104%,94.1%,93.2%,94.5%,94.4%,94.9%,93.2%,94.3%,109%
N#CC1c2ccccc2-c2ccccc2N1C(=O)c1ccccc1 (stereo unspecified),72.7%,29.5%,33.3%,42.5%,63.9%,30.1%,37.4%,8.67% (active),41.7%,35.8%
COc1ccc(OCC(CO)N2CCN(c3ccccc3)CC2)cc1 (stereo unspecified),106%,108%,97.2%,86.4%,109%,104%,90.6%,108%,112%,116%
Cn1cccc1/C=C1/SC(=S)N(CCc2ccc(O)cc2)C1=O,64.7%,61%,60%,53.7%,110%,59.9%,44.7%,81.8%,21.9%,31%
Brc1ccc(Cn2nnnc2-c2ccn(-c3ccccc3)n2)cc1,63.5%,69.8%,68.5%,69.2%,77.6%,70.7%,58.2%,52.5%,56.7%,52.4%
Cn1cc(-c2csc(-c3c[nH]c4ccccc34)n2)c2cccnc21,38.2%,42.5%,46.5%,57.2%,48%,51.8%,15.7%,13.5%,20.4%,44.4%
C[C@H]1OC(=O)/C=C/[C@@H](O)[C@@H](O)CCCCCCCC[C@@H]1O,102%,99.6%,101%,82.6%,96.9%,100%,96.3%,71.1%,62.4%,106%
CN(C)c1ccc(N)c2ccccc12,89.6%,49.2%,-62.2% (active),52.7%,128%,67.2%,69.4%,183%,41.8%,40.7%
COC(=O)[C@]12CC[C@@H](C)[C@H](C)[C@@H]1C1=CC[C@@H]3[C@@]4(C)C[C@@H](OC(C)=O)[C@H](O)[C@@](C)(COC(C)=O)[C@@H]4[C@H](O)C[C@@]3(C)[C@]1(C)CC2,-73.6% (active),-88.8% (active),-69.9% (active),-81.6% (active),-86.5% (active),-91.9% (active),-88.2% (active),-94.4% (active),-54.3% (active),-34.3% (active)
O=P(O)(c1ccccc1)c1ccccc1I,96%,94.7%,99.3%,83.4%,102%,106%,90.1%,92.6%,94.6%,97.7%
CC(=O)n1c(/C(C#N)=C/c2ccc(N(C)C)cc2)cc2ccccc21,47.9%,36.8%,42.9%,52.6%,91.3%,47.5%,37.7%,2.85% (active),21.1%,33.1%
COc1cc(/C=C/c2cc(/C=C/c3ccc(O)c(OC)c3)n(-c3ccccc3)c(=O)n2)ccc1O,79.5%,71.4%,71.4%,58.6%,113%,81.1%,83.7%,108%,28.5%,31.5%
Cc1ccncc1C(=O)O,121%,97.5%,94.6%,88.7%,123%,97.2%,95.9%,89%,140%,122%
O=c1[nH]c2c3ccncc3cc(-c3cccc(Cl)c3)c2c2cnccc12,64.1%,74.8%,57.1%,30.6%,0.334% (active),17.2%,63.3%,50.2%,56.4%,76.9%
CCN(CC)C(=O)CCCCCn1c2ccccc2c2c3c(c4c5ccccc5[nH]c4c21)C(=O)N(O)C3=O,61.4%,64.1%,33.2%,-50.7% (active),68.3%,-64.8% (active),-59% (active),69.1%,21.3%,-0.333% (active)
NC(=O)NCC1CCCCC1,105%,96.6%,106%,92.9%,95.5%,106%,89.3%,104%,99.3%,91.9%
CCCCC[C@H]1CC=C2C(=O)C=C[C@@H]2CC=CCCCC(=O)O[C@@H](CCCCC)CC=C2C(=O)C=C[C@@H]2CC=CCCCC(=O)O[C@@H](CCCCC)CC=C2C(=O)C=C[C@@H]2CC=CCCCC(=O)O1,-38.4% [8.75 µM] (active),22.4% [8.75 µM],-10.5% [8.75 µM] (active),-96.7% [8.75 µM] (active),31.6% [8.75 µM],-11.6% [8.75 µM] (active),,-13.8% [8.75 µM] (active),7.92% [8.75 µM] (active),
CSc1ccc(N(C)c2nc(C)nc3c2CCC3)cc1,24%,52.6%,18.4%,29.3%,56.6%,18.3%,20.5%,-8.39% (active),8.07% (active),6.54% (active)
CCN1CCN(C(=O)[C@@]2(C)CC[C@]3(C)CC[C@]4(C)C(=CC(=O)[C@@H]5[C@@]6(C)CC[C@H](OC7C[C@@H](O)[C@@H](O)C(C)O7)C(C)(C)[C@@H]6CC[C@]54C)[C@@H]3C2)CC1 (stereo partly specified),105%,80.4%,-64.7% (active),-80.8% (active),136%,79.5%,89.4%,95.5%,0.503% (active),0.754% (active)
COc1ccc(-c2cc(=O)oc3ccc(Cl)cc23)cc1F,36.3%,38.3%,30.6%,48.4%,62.9%,34.8%,27%,2.69% (active),11.8%,7.8% (active)
Cc1ccc(-c2nc3ccc(Cl)cc3c(=O)n2N2C(=O)CSC2c2ccccc2Cl)cc1 (stereo unspecified),96.2%,60%,69%,67.2%,74.6%,26.4%,60.3%,84.8%,74.8%,82.7%
COc1ccc2[nH]cc(-c3nc(-c4c[nH]c5ncccc45)cs3)c2c1,32.9%,64.4%,53.2%,15.1%,31.9%,19.8%,4.05% (active),10.9%,28.3%,8.76% (active)
CC1(n2nnnc2N2CCCN(c3ncccc3N)CC2)CCC1,110%,97.5%,95.7%,92.4%,99%,99.2%,90.7%,93.3%,103%,99.3%
Oc1cccc2oc(=S)[nH]c12,109%,111%,98.6%,72.9%,106%,99.7%,120%,94.8%,,99.5%
Cc1ccc(-c2nc([P+](c3ccccc3)(c3ccccc3)c3ccccc3)c(N3C[C@H]4C[C@H](C3)c3cccc(=O)n3C4)o2)cc1,87.7%,80.6%,95.2%,83.6%,98.8%,109%,98.5%,,78.4%,96.6%
